According to paper PMC5700166:

What was measured:
[1] = target: T1, GST-Nv-NF-kB (Ser allele) (Nematostella vectensis, UniProt A7UNT2 2-411); assay: protein-binding microarray (PBM); PBM: ~300 nM protein, 6 mM HEPES pH 7.8, 80 mM KCl, 0.5 mM EDTA, 0.5 mM EGTA, 6% glycerol, 35 ng/ul poly-dIdC, 1% milk, 1 h, room temperature; Ap Aiptasia and Nv Nematostella (sea anemones) / Co Capsaspora / Aq Amphimedon (sponge) / Dm Drosophila / Hu human; RHD is the Rel homology domain; high values mean tight binding; settings: dsDNA, one strand shown
T1 sequence: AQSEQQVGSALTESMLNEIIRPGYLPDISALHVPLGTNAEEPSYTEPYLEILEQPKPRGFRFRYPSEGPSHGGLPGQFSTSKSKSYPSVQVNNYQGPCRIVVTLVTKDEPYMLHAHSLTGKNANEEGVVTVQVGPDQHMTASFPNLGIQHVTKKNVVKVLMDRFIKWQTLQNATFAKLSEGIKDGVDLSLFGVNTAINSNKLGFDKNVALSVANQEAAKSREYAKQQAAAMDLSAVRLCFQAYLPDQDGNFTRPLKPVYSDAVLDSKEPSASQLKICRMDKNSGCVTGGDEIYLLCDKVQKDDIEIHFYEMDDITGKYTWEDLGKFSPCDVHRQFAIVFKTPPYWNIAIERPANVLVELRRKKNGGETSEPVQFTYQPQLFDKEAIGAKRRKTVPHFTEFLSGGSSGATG

GST-Hu-p50 = GST-Hu-p50 (Homo sapiens, UniProt P19838 7-356); assay: as above; settings: dsDNA, one strand shown
GST-Hu-p50, sequence (P19838 7-356): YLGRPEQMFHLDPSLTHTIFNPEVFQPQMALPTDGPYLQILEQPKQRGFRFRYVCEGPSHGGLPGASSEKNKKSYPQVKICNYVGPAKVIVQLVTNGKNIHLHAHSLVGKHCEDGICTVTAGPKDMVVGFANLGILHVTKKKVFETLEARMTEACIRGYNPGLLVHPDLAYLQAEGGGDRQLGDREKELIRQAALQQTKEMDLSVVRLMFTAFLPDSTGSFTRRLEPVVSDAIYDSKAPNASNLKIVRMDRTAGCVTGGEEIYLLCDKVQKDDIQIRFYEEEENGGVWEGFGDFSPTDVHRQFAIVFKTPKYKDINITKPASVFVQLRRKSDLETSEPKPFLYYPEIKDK

Sequence	binding signal [1]	binding signal (GST-Hu-p50)
CCGATTAACATCAGGAAGTTCCCTGATGTTAATCGGGTCTTGATTCGCTTGACGCTGCTG	2.53 z-score	3.79 z-score
CCGATTAACATCAGGGACTCACCTGATGTTAATCGGGTCTTGATTCGCTTGACGCTGCTG	2.72 z-score	3 z-score
CCGATTAACATCAGGCCACCCCCTGATGTTAATCGGGTCTTGATTCGCTTGACGCTGCTG	2.48 z-score	3.82 z-score
CCGATTAACATCACCTTCCCCCCTGATGTTAATCGGGTCTTGATTCGCTTGACGCTGCTG	5.23 z-score	4.59 z-score
CCGATTAACATCACGGGTTTCCCTGATGTTAATCGGGTCTTGATTCGCTTGACGCTGCTG	4.88 z-score	3.17 z-score
CCGATTAACATCAAAAGAATCCCTGATGTTAATCGGGTCTTGATTCGCTTGACGCTGCTG	2.43 z-score	3.14 z-score
CCGATTAACATCAGGGGAGAATATGATGTTAATCGGGTCTTGATTCGCTTGACGCTGCTG	6.21 z-score	4.46 z-score
CCGATTAACATCAGGGGGTGTACTGATGTTAATCGGGTCTTGATTCGCTTGACGCTGCTG	3.99 z-score	4.44 z-score
CCGATTAACATCAGAAAAAACCCTGATGTTAATCGGGTCTTGATTCGCTTGACGCTGCTG	5.08 z-score	4.96 z-score
CCGATTAACATCATGGGAAAAAATGATGTTAATCGGGTCTTGATTCGCTTGACGCTGCTG	5.03 z-score	3.83 z-score
CCGATTAACATCAAAAAAAATCCTGATGTTAATCGGGTCTTGATTCGCTTGACGCTGCTG	1.23 z-score	1.51 z-score
CCGATTAACATCAGGAGACTCCCTGATGTTAATCGGGTCTTGATTCGCTTGACGCTGCTG	1.61 z-score	1.93 z-score
CCGATTAACATCATGCGGGAAAATGATGTTAATCGGGTCTTGATTCGCTTGACGCTGCTG	4.76 z-score	2.69 z-score
CCGATTAACATCAGGGGAGCCCCTGATGTTAATCGGGTCTTGATTCGCTTGACGCTGCTG	5.34 z-score	5.03 z-score
CCGATTAACATCAGGGGATCCCATGATGTTAATCGGGTCTTGATTCGCTTGACGCTGCTG	6.24 z-score	4.5 z-score
CCGATTAACATCAGGGGTGGGAATGATGTTAATCGGGTCTTGATTCGCTTGACGCTGCTG	1.67 z-score	1.53 z-score
CCGATTAACATCAGGGGGTATACTGATGTTAATCGGGTCTTGATTCGCTTGACGCTGCTG	4.26 z-score	3.99 z-score
CCGATTAACATCACATTCTCCCCTGATGTTAATCGGGTCTTGATTCGCTTGACGCTGCTG	5.45 z-score	3.4 z-score

Sequence	binding signal [1]	binding signal (GST-Hu-p50)
CCGATTAACATCAGGAGTACCCCTGATGTTAATCGGGTCTTGATTCGCTTGACGCTGCTG	2.31 z-score	2.81 z-score
CCGATTAACATCATTGTCCCTTCTGATGTTAATCGGGTCTTGATTCGCTTGACGCTGCTG	3.35 z-score	1.99 z-score
CCGATTAACATCACGAGTTTCCCTGATGTTAATCGGGTCTTGATTCGCTTGACGCTGCTG	5.41 z-score	2.39 z-score
CCGATTAACATCAGGAAATTTCCTGATGTTAATCGGGTCTTGATTCGCTTGACGCTGCTG	2.16 z-score	2.5 z-score
CCGATTAACATCAGGGAAACCACTGATGTTAATCGGGTCTTGATTCGCTTGACGCTGCTG	4.02 z-score	3.94 z-score
CCGATTAACATCAGGGTTTTTTATGATGTTAATCGGGTCTTGATTCGCTTGACGCTGCTG	4.61 z-score	4.89 z-score
CCGATTAACATCAGGAATATTCCTGATGTTAATCGGGTCTTGATTCGCTTGACGCTGCTG	1.09 z-score	1.36 z-score
CCGATTAACATCAGGAGTTTCCCTGATGTTAATCGGGTCTTGATTCGCTTGACGCTGCTG	4.67 z-score	4.81 z-score
CCGATTAACATCAGGGGGGGACCTGATGTTAATCGGGTCTTGATTCGCTTGACGCTGCTG	3.87 z-score	3.99 z-score
CCGATTAACATCACGGGAAGTCCTGATGTTAATCGGGTCTTGATTCGCTTGACGCTGCTG	1.71 z-score	1.59 z-score
CCGATTAACATCAACAGGGAAAATGATGTTAATCGGGTCTTGATTCGCTTGACGCTGCTG	5.98 z-score	3.34 z-score
CCGATTAACATCAAGGTAATTCCTGATGTTAATCGGGTCTTGATTCGCTTGACGCTGCTG	3.37 z-score	2.4 z-score
CCGATTAACATCAGGGAAATATATGATGTTAATCGGGTCTTGATTCGCTTGACGCTGCTG	5.62 z-score	4.03 z-score
CCGATTAACATCACACACCCCCCTGATGTTAATCGGGTCTTGATTCGCTTGACGCTGCTG	3.65 z-score	3.63 z-score
CCGATTAACATCATGGTGGGAAATGATGTTAATCGGGTCTTGATTCGCTTGACGCTGCTG	2.25 z-score	2.18 z-score
CCGATTAACATCAAAAAACACCCTGATGTTAATCGGGTCTTGATTCGCTTGACGCTGCTG	4.25 z-score	5.16 z-score
CCGATTAACATCACCCATGGGAATGATGTTAATCGGGTCTTGATTCGCTTGACGCTGCTG	1.02 z-score	1.43 z-score
